# Measurements as given in article PMC7862700, “An all-to-all approach to the identification of sequence-specific readers for epigenetic DNA modifications on cytosine”.
# Legend:
# Test in all cases: DAPPL (digital affinity profiling via proximity ligation, sequencing); 10 mM Tris-HCl pH 7.5, 50 mM NaCl, 1 mM DTT, 4% glycerol, room temperature, 30 min; GST-TFs on glutathione beads, 16-mer random dsDNA library, 0.1% formaldehyde crosslink after washing; high values mean tight binding
# Conditions in all cases: protein: recombinant; tags: N-terminal GST; dsDNA, one strand shown
# FLI1 = target: T1, FLI1 (Homo sapiens, UniProt Q01543 1-452)
# T1 sequence: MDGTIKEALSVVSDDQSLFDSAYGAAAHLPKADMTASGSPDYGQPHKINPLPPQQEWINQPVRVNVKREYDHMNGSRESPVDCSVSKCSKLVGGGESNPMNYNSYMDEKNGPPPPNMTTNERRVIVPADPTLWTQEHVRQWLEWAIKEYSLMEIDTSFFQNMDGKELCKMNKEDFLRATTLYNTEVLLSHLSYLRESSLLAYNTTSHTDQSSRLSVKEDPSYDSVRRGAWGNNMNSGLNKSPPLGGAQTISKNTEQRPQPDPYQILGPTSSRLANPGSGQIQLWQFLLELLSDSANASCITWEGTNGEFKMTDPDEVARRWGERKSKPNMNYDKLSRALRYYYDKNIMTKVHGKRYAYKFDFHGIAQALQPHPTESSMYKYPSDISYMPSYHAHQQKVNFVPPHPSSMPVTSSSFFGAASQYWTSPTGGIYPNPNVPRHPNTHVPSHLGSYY
# How it was run: (§1)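 The binding signal reported is, for every hexamer, its read frequency for a factor over its read frequency for the tag-only sample. Reads came from pools of yeast-expressed, GST-fused human transcription factors on glutathione beads, barcoded with DNA and mixed with that sample, which were incubated with 200 nmole of a random double-stranded 16-mer DNA library in Tris/NaCl/DTT/glycerol buffer at room temperature for 30 min. After washing, the pools were crosslinked with 0.1% formaldehyde, proximity-ligated with BsaI/T4 ligase for 1 h at 37 °C, PCR-amplified and sequenced on an Illumina NextSeq500.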
# ELK1 = target: T2, ELK1 (Homo sapiens, UniProt P19419 1-428)
# T2 sequence: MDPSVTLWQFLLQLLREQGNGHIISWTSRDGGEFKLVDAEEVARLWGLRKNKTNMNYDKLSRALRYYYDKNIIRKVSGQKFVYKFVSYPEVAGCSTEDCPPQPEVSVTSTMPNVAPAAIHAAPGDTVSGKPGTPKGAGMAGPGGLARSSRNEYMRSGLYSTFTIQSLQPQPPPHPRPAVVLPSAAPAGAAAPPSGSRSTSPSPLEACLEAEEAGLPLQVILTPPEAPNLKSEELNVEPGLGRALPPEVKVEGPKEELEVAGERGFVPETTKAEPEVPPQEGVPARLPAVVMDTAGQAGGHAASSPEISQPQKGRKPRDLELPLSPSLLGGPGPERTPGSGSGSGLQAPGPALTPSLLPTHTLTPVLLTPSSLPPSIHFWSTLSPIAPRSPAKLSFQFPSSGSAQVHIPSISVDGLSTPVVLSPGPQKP
# How it was run: as §1
# GABPA = target: T3, GABPA (Homo sapiens, UniProt Q06546 1-454)
# T3 sequence: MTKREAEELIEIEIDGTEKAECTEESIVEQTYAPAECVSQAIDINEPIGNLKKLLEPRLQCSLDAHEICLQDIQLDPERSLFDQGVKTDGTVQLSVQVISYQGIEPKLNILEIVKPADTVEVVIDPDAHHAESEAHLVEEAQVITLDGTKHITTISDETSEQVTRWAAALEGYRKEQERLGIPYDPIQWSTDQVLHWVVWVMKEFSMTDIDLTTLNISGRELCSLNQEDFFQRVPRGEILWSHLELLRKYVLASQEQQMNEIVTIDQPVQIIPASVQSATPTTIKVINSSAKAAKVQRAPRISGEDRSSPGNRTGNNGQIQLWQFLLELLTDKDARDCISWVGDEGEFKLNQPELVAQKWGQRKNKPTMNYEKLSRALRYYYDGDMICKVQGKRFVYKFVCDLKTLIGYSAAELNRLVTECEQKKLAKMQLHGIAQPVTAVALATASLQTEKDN
# How it was run: as §1
# ERG = target: T4, ERG (Homo sapiens, UniProt P11308 1-479)
# T4 sequence: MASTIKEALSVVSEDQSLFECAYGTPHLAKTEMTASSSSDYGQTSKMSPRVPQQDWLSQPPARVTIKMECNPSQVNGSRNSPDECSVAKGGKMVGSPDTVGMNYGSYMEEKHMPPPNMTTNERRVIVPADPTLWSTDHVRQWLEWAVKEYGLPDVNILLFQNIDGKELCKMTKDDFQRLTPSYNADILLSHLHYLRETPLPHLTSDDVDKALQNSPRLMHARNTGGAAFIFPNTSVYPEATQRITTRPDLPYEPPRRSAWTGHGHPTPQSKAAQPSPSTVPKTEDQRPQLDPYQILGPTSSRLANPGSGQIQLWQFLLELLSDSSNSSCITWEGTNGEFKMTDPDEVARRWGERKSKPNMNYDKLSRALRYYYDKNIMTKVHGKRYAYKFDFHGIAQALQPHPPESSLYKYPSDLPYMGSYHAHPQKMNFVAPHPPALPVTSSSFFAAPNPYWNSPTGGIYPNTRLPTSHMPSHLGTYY
# How it was run: as §1
# ELF1 = ELF1 (Homo sapiens, UniProt P32519 1-619)
# How it was run: as §1
# EHF = target: T5, EHF (Homo sapiens, UniProt Q9NZC4 1-300)
# T5 sequence: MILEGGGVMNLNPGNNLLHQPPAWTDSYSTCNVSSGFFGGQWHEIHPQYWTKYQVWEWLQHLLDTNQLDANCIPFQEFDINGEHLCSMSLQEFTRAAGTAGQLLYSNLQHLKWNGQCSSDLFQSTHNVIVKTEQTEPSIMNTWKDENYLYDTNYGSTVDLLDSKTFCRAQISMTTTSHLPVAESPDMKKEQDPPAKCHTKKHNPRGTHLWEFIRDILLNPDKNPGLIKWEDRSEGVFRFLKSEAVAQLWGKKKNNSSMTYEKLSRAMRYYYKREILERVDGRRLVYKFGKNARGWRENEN
# How it was run: as §1
# SPI1 = SPI1 (Homo sapiens, UniProt P17947 1-270)
# How it was run: as §1
# SPIB = SPIB (Homo sapiens, UniProt Q01892 1-262)
# How it was run: as §1
# ELK3 = target: T6, ELK3 (Homo sapiens, UniProt P41970 1-407)
# T6 sequence: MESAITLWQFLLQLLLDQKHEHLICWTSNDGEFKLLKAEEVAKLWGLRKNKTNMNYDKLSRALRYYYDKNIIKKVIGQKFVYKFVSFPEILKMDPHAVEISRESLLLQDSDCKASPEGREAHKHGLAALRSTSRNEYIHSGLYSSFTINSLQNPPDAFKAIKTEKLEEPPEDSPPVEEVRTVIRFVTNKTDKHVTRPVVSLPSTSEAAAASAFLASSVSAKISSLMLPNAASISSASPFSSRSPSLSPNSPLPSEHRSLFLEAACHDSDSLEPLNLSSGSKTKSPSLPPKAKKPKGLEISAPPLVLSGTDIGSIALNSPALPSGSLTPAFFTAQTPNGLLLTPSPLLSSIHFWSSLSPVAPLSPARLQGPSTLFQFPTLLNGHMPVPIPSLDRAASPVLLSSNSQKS
# How it was run: as §1
# FEV = target: T7, FEV (Homo sapiens, UniProt Q99581 1-238)
# T7 sequence: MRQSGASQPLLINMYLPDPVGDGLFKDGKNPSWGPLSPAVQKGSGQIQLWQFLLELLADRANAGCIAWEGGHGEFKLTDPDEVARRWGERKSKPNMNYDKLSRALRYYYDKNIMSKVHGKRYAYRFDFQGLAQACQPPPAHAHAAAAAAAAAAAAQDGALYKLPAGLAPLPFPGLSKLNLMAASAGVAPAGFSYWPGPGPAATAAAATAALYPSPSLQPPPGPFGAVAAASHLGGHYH
# How it was run: as §1
# Sequence of SPIB (Q01892 whole entry): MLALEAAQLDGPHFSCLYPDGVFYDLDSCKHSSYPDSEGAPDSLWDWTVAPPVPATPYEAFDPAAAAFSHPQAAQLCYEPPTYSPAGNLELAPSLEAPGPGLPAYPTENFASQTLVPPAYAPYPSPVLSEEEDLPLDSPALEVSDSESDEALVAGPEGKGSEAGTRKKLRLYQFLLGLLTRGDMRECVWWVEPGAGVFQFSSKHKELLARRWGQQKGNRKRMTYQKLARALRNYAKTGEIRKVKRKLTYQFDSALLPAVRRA
# Sequence of ELF1 (P32519 whole entry): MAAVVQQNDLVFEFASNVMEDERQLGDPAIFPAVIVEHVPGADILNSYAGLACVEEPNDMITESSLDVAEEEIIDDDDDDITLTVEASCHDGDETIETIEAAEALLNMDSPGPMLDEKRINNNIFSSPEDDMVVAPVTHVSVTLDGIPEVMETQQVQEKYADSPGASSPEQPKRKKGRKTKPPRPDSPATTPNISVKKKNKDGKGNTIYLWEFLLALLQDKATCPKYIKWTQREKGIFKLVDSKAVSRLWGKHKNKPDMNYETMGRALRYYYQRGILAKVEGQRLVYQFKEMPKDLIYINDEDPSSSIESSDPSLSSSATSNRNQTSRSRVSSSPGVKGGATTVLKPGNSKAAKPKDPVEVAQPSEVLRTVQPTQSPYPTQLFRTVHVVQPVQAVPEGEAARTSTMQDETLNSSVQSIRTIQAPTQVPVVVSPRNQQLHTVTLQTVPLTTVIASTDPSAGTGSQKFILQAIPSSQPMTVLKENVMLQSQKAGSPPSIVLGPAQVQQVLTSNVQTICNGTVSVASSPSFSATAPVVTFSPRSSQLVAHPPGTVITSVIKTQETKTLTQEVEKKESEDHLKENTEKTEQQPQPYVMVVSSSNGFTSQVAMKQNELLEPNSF
sequence,measurement,setting,value
CCACCT,binding signal,FLI1,"1.16 fold enrichment (6-mer frequency, TF over GST control)"
same,binding signal,ELK1,"1.12 fold enrichment (6-mer frequency, TF over GST control)"
same,binding signal,GABPA,"1.1 fold enrichment (6-mer frequency, TF over GST control)"
same,binding signal,ERG,"1.11 fold enrichment (6-mer frequency, TF over GST control)"
same,binding signal,ELF1,"1.15 fold enrichment (6-mer frequency, TF over GST control)"
same,binding signal,EHF,"1.21 fold enrichment (6-mer frequency, TF over GST control)"
same,binding signal,SPI1,"1.11 fold enrichment (6-mer frequency, TF over GST control)"
same,binding signal,SPIB,"1.07 fold enrichment (6-mer frequency, TF over GST control)"
same,binding signal,ELK3,"1.06 fold enrichment (6-mer frequency, TF over GST control)"
same,binding signal,FEV,"1.17 fold enrichment (6-mer frequency, TF over GST control)"
